Source: PubChem (National Center for Advancing Translational Sciences (NCATS))
Hits are enriched below; roughly 6.7% of the tested compounds scored in any of these assays.
KB-V1 MDR tox: qHTS assay for MDR1-selective chemotherapeutics: Primary screen using the drug-selected MDR subline cells KB-V1; KB-V1 MDR cells viability, CellTiter-Glo, 72 h; Potency, µM (doses to about 46.1 µM), hits mostly cytotoxic; 400,000 compounds, 3.4% hits; also: % is scaled to controls: 0 for no effect and ±100 for the full control effect; nearly all actives have a fitted effect of over 60% in size
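KB-V1, DMEM (no phenol red) + 10% FBS; cpd pin-transferred, titration series; 72 h, 37 degrees C; CellTiter-Glo, luminescence. Data normalized, curve-fit.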
SW480 rereplic: A quantitative high throughput screen for small molecules that induce DNA re-replication in SW480 colon adenocarcinoma cells | SW480 DNA re-replication, Hoechst DNA content imaging, 48 h | Potency, µM (doses to about 46.1 µM), for inactives: top-dose re-replication activation, most hits filed as activators | AID 624297, 2012 | 340,000 compounds, 1.8% hits; also: % of control where 0% means no effect; nearly all actives have a fitted effect of over 55% in size
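Cells (250 per well) received 23 nL compound or DMSO by pin tool and were kept 48 hr at 37 C, 5% CO2. Nuclei were then stained with Hoechst for 40 min and scanned for DNA content.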
MCF10A rerep: A quantitative high throughput screen for small molecules that induce DNA re-replication in MCF 10a normal breast cells; 350,000 compounds, 2.9% hits; MCF 10A DNA re-replication, Hoechst nuclear intensity, 48 h; Potency, µM (doses to about 46.1 µM), inactives show top-dose activity, positive = re-replication, hits mostly activators; also: % of control where 0% means no effect; nearly all actives have a fitted effect of over 50% in size
PINK1 expr mod: A Quantitative High throughput Screen to Identify Chemical Modulators of PINK1 Expression. PINK1 immunofluorescence, high-content cytometry, 24 h. Potency, µM (series often up to 76.6 µM), without a hit: at the highest dose activation (PINK1 increase), actives largely listed as activators. 410,000 compounds, 0.2% hits. AID 624263, 2012; active = well fitted activation curve with a large enough effect; inconclusive = small, poorly fitted or top-dose-only effect; cell line not stated here; also: % of control where 0% means no effect; nearly all actives have a fitted effect of over 65% in size
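Cells are seeded, rested 12 hours, then given compound at five concentrations or DMSO for 24 hours. After fixation, blocking and antibody staining, PINK1 amount and mitochondrial localization are scored; CCCP serves as control.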
KB-3-1 cytotox: qHTS assay for MDR1-selective chemotherapeutics: Primary screen using the parental adenocarcinoma cell KB-3-1; 400,000 compounds, 1.4% hits; Potency, µM (titrated, usually from 46.1 µM), usual class: cytotoxic; AID 1347075, 2019; KB-3-1 viability, CellTiter-Glo ATP luminescence, 72 h; also: % is scaled to controls: 0 for no effect and ±100 for the full control effect; nearly all actives have a fitted effect of over 60% in size
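Cytotoxicity in the drug-sensitive parental line KB-3-1 was scored as loss of CellTiter-Glo luminescence following 72 h incubation with compound. Values come from curve fitting of normalized concentration-response data.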
* marks the source's active call; other numbers are inactive results; i = inactive; ? = inconclusive; · = not tested or not shown; [ ] = another dose, or the depositor's remark. Unless noted, calls follow the shape of the dose curve; as a rule, active = well fitted curve in the direction sought with a large enough effect; inconclusive = small, poorly fitted or top-dose-only effect, or another doubt; inactive = no such curve, though single readings can be large; an effect the other way counts as inactive or inconclusive. Potency is read from the fitted curve at half-maximal effect.

SMILES	KB-V1 MDR tox	SW480 rereplic	MCF10A rerep	PINK1 expr mod	KB-3-1 cytotox
COc1ccc(-c2ccc3c(c2)C2CC3CCN2)cc1 (configuration not stated)	i	27%	21µM*	0%	i
O=c1c2cn[nH]c2nc(SCc2ccccc2F)n1-c1ccc(Br)cc1	i	?	18µM*	1%	i
Cn1c(=O)oc2cc(S(=O)(=O)CCC(=O)N3CCN(c4cccc(Cl)c4)CC3)ccc21	i	·	·	4%	i
OC(Cc1ccccc1)c1ncc(-c2ccc(Cl)cc2)[nH]1 (configuration not stated)	12µM*	·	·	4%	?
CN(C)Cc1cc(C(F)(F)F)ccc1C(O)(c1ccccc1)c1ccccc1	21µM*	?	21%	7%	?
Cc1cc(C)cc(-n2c(C)cc(/C=N/NC(=O)CSc3ncccn3)c2C)c1	?	?	18µM*	0%	?
Cc1ccc(OCCNS(=O)(=O)c2ccc(N3CCCC3=O)cc2)cc1C	16µM*	?	20%	4%[38.3 µM]	?
CC1=C(C(=O)Nc2ccc(CC(=O)NCc3ccc(OC(C)C)cc3)cc2)SCCO1	?	?	0.33µM*	15%	0.37µM*
O=C(CCC1CCCCC1)NNC(=O)c1cnccn1	?	2.9µM*	?	2%	i
Cc1ccc(-c2nnn3c2nc(NC(C)C)c2ccccc23)cc1	i	?	16µM*	10%	i
CCOC(CCn1c(SCc2cccc([N+](=O)[O-])c2)nc2ccccc2c1=O)OCC	i	6%	15%	5%	i
COc1ccc(OC)c(NC(=O)C2(C)CCN2Cc2cccc(OC)c2F)c1 (configuration not stated)	i	·	·	0%	i
Cc1ccc2oc(-c3cccc(NC(=S)NC(=O)c4cccs4)c3)nc2c1	i	-5%	2%	13%	i
CCCCSc1c(C)c2cc3c(cc2[nH]c1=O)OCO3	i	-10%	4%	5.6µM*	i
CCOc1ccc(S(=O)(=O)Oc2ccc3ccccc3c2)cc1	?	-1%	?	7%	?
C=CCn1c(C)cc(C(=O)COc2ccc(C)nc2[N+](=O)[O-])c1C	?	?	?	8%	?
COc1ccc(-c2oc3ncnc(NCCN4CCOCC4)c3c2-c2ccc(OC)cc2)cc1	?	8%	?	-3%	?
CCC(=O)Nc1ccc(N2CCN(Cc3ccccc3)CC2)cc1	i	-6%	8.2µM*	0%	i
CCc1ccccc1N(C)S(=O)(=O)c1ccc(-c2cc(C)no2)s1	?	17%	2.3µM*	1%	?
O=C(Cn1c(COc2ccccc2)nc2ccccc21)Nc1cc(Cl)cc(Cl)c1	i	-2%	12µM*	3%	i
Cn1c(-c2ccc(F)cc2)cc2onc(-c3c(F)cccc3Cl)c2c1=O	i	-2%	2.3µM*	0%	i
CCOC(=O)COc1ccc2c(C#N)c3ccccn3c2c1	i	?	21µM*	1%	i
Cc1cccc(C)c1NC(=O)C(c1ccccc1)N1CCN(c2ccc(C(F)(F)F)cn2)CC1 (configuration not stated)	i	·	·	3%	i
CC(=O)Nc1ccc(S(=O)(=O)N(C)CC(=O)Nc2cccc(S(=O)(=O)N3CCCC3)c2)cc1	i	9%	-6%	2%	i
O=[N+]([O-])c1cc(Cl)cc2c1nc(NCCO)c1ccccc12	?	?	18%	-1%	18µM*
SMILES	KB-V1 MDR tox	SW480 rereplic	MCF10A rerep	PINK1 expr mod	KB-3-1 cytotox
CCCCC(=O)NNC(=O)c1c(O)c2ccccc2[nH]c1=O	9.2µM*	-5%	?	0%	i
O=C(Cn1c(=O)n(-c2ccc(F)cc2)c(=O)c2sccc21)c1ccccc1	21µM*	-104%	-4%	1%	i
COc1cc2c(cc1OC)CN(CC(=O)Nc1ccc3c(c1)OC(F)(F)O3)CC2	13µM*	-1%	19%	5%	i
COc1cccc(CN2C(=O)N(c3ccc(C)cc3)C(=O)C2CC(=O)Nc2cc(OC)cc(OC)c2)c1 (configuration not stated)	·	·	·	1%	·
COc1ccccc1NC(=O)C(C)OC(=O)C1CCN(S(=O)(=O)c2ccc(C)c(C)c2)CC1 (configuration not stated)	7.3µM*	-2%	15%	-2%	i
COC(=O)C(Cc1ccccc1)NC(=O)C(CC(C)C)NC(=O)OC(C)(C)C (configuration not stated)	i	-1%	-5%	-1%	i
O=C(Nc1ncc(S(=O)(=O)c2ccc([N+](=O)[O-])cc2)s1)c1ccc2ccccc2c1	i	1%	?	14µM*	i
Cc1nn(Cc2cccc(F)c2)c(C)c1NC(=O)c1c([N+](=O)[O-])c(C)nn1C	i	-2%	4%	2%[38.3 µM]	i
O=S(=O)(Nc1cccc2c1ccc1cccn12)c1cccs1	i	8%	14µM*	-1%	i
Cc1ccc(-c2noc(CCC(=O)NCCCN3CCN(c4ccc(F)cc4)CC3)n2)cc1	13µM*	?	7%	8%	?
COc1ccc(C2CC(c3cccc(Br)c3)=NN2c2ccc(S(N)(=O)=O)cc2)cc1 (configuration not stated)	?	?	?	-1%	?
O=C(NC1CC1)c1cc(-c2ccccn2)nc2ccccc12	i	-5%	13%	1%	i
O=C(Nc1ccc(NC(=O)c2cccc([N+](=O)[O-])c2)cc1)c1cccc([N+](=O)[O-])c1	i	14%	-6%	4%	i
O=c1c2c(nc3c(-c4ccccc4)c[nH]n13)CCCC2	?	3%	-1%	-2%	21µM*
O=C(COC(=O)COc1cccc(C(F)(F)F)c1)Nc1ccc(N2CCOCC2)cc1	i	0%	-5%	0%	i
CC(SCc1ccccc1)C(=O)N/N=C/c1ccc2c(c1)OCO2 (configuration not stated)	i	-4%	7%	0%	i
CC(C)c1ccccc1NC(=O)Cn1c(-c2ccccc2Cl)nc2ccccc21	?	28%	-1%	2%	i
COc1ccc2c(ccc[n+]2[O-])c1	i	-12%	-3%	0%	i
Cc1ccc(-n2nnnc2SCC(=O)NCCC2=CCCCC2)c(C)c1	21µM*	2%	11%	-3%	i
